Source: PubChem
Rows were chosen to be rich in hits. Some 1.8% of all compounds tested hit in one or more screens of this group.
PME-1 inh: PME-1 inhibitors via competitive probe labeling, primary screen, biochemical, fluorescence polarization, FP-Rh probe, HTS; Protein phosphatase methylesterase 1 (Homo sapiens), Q9Y570; recombinant PME-1; inhibition, % at 5.9 µM; 320,000 tested, 0.53% active; AID 2130, 2009;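 active means inhibition above the campaign mean of all compounds plus 3 SD, cut at about 26% in these data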;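 further: competitive labeling of PME-1 active site by serine hydrolase directed probe; inhibitors block probe labeling so polarization falls and inhibition rises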
PP1 counter: PP1-alpha phosphatase inhibitors, primary screen, counter-screen for PP5 inhibitor project, biochemical, fluorescence, OMFP substrate, single point; Serine/threonine-protein phosphatase PP1-alpha catalytic subunit (Homo sapiens), P62136; purified PP1alpha; inhibition, % at 6.7 µM; 320,000 tested, 0.9% active;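 active means inhibition above the mean inhibition of all tested compounds plus 3 SD, computed separately for each screening campaign, cut at about 15% in these data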
Target sequence (P62136 whole entry, looked up): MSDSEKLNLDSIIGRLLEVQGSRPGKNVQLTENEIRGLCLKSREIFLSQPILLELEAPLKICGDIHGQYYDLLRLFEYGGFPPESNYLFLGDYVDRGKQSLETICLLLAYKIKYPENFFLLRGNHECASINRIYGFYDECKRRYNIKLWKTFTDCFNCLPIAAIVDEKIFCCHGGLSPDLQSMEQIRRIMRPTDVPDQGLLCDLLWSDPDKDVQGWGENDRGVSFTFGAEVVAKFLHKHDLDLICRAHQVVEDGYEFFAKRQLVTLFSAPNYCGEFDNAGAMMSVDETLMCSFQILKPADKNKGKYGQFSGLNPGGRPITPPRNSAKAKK
LYPLA2 inh: LYPLA2 inhibitors, primary screen, counter-screen for PME1 inhibitor project, biochemical, fluorescence polarization, FP-Rh probe ABPP. Acyl-protein thioesterase 2 (Homo sapiens), O95372. recombinant LYPLA2. inhibition, % at 5.9 µM. 320,000 tested, 0.38% active. AID 2177, 2009;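 active means inhibition above the screen-wide mean plus 3 SD, limit set per campaign, cut at about 26% in these data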
Target sequence (O95372 whole entry, looked up): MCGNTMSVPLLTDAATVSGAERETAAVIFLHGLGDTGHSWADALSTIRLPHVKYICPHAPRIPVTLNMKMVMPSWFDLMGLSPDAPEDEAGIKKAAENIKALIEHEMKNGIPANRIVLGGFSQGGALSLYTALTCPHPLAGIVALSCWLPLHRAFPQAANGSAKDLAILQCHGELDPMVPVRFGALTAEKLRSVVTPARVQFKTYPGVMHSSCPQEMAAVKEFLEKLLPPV
LYPLA1 counter: LYPLA1 inhibitors, primary screen, counter-screen for PME1 inhibitor project, biochemical, fluorescence polarization, FP-Rh probe ABPP; recombinant LYPLA1; AID 2174, 2009; 320,000 tested, 0.16% active; inhibition, % at 5.9 µM; Acyl-protein thioesterase 1 (Homo sapiens), O75608;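 active means inhibition above the mean of all tested compounds plus 3 SD, set per campaign, cut at about 14% in these data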;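 further: inhibitors block serine hydrolase probe labeling of LYPLA1 so polarization falls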
Fam108B counter: mouse Fam108B serine hydrolase inhibitors, primary screen, counter-screen for RBBP9 inhibitor project, biochemical, fluorescence polarization | recombinant Fam108B, FP-Rh probe fluorescence polarization | inhibition, % at 9.51 µM | 300,000 tested, 0.33% active | AID 1947, 2009;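 active means inhibition above the screen mean inhibition plus 3 SD, computed separately per campaign, cut at about 18% in these data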;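 further: inhibitors lower polarization as less probe binds the enzyme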
PP5 inh: PP5 phosphatase inhibitors, primary screen, biochemical, fluorescence; Serine/threonine-protein phosphatase 5 (Homo sapiens), P53041; purified PP5c, OMFP substrate fluorescence; inhibition, % at 6.7 µM; 320,000 tested, 0.18% active; AID 1987, 2009;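 active means inhibition above the campaign's mean inhibition across all tested compounds plus 3 SD, cut at about 9.5% in these data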
PP1 inh confirm: PP1 phosphatase inhibitors, confirmation, biochemical, fluorescence, OMFP substrate, triplicate; inhibition, % at 6.7 µM; 1,900 tested, 52% active; shares compounds with PP1 counter; purified PP1alpha; AID 2358, 2010;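 active means mean PP1 inhibition above a set limit taken from the earlier primary screen, cut at about 15% in these data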
PP5 counter: PP5 phosphatase inhibition by PP1 hits, confirmation, counter-screen for PP1 inhibitor project, biochemical, fluorescence, triplicate | shares compounds with PP1 counter | purified PP5c, OMFP fluorescence | inhibition, % at 6.7 µM | 1,900 tested, 4% active | AID 2360, 2010;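 active means mean PP5 inhibition over triplicate wells above about 9.5% taken from the earlier PP1 screen, limit read from the data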
Of the large screens only hits and unclear results are named; the others gave an inactive call (follow-up assays come after a bar, where shown).

CN1C(=O)/C(=C/c2cn(CC(=O)NCc3ccco3)c3ccccc23)NC1=S	none
CC1CCN(S(=O)(=O)c2ccc(C(=O)Nc3nnc(C4=COCCO4)o3)cc2)CC1	none
CSC1=NSC2=NC(=O)/C(=C\c3ccc(OC(=O)c4ccco4)cc3)C(=N)N12	none
O=C(Cc1cccc(C(F)(F)F)c1)NCC(=O)Nc1cc(Cl)ccc1Cl	none
O=C1CNC(=S)N1c1nc2ccccc2s1	PP1 counter 25 | PP1 inh confirm inactive | PP5 counter inactive
COc1ccc(-n2nc(C(=O)O)cc2-c2ccccc2)cc1	PP1 counter 26 | PP1 inh confirm 24 | PP5 counter inactive
O=C(NCC1OCCCN1S(=O)(=O)c1cc(F)ccc1F)C(=O)NC1CCCC1 (stereo unspecified)	none
CCC1=NNc2cccc3c(OC)ccc1c23	PP1 counter 33 | PP1 inh confirm inactive | PP5 counter inactive
Nc1nc(SCC(=O)Nc2ccc([N+](=O)[O-])cc2)[nH]c(=O)c1NC(=O)c1ccc(Br)cc1	PP1 counter 19.2 | PP1 inh confirm 22.8 | PP5 counter inactive
COC(=O)c1ccc(C2/C(=C(/O)c3ccc(OC(C)C)cc3)C(=O)C(=O)N2c2cc(C)on2)cc1 (stereo unspecified)	PP1 counter 20 | PP1 inh confirm inactive | PP5 counter inactive
O=C(Nc1ccc(-c2nc3ncccc3o2)cc1)c1ccc(Br)o1	PP1 counter 25 | PP1 inh confirm inactive | PP5 counter inactive
Cc1cc(/C=N/n2cnnc2)c(C)n1-c1ccc(OCc2ccc(Cl)cc2)cc1	PP1 counter 27.6 | PP1 inh confirm 26.4 | PP5 counter inactive
O=C(O)C1C2CCC(O2)C1C(=O)Nc1ccc(OC(F)F)cc1 (stereo unspecified)	PP1 counter 68, PP5 inh 68 | PP1 inh confirm inactive | PP5 counter 26
COc1ccc(-c2cc(C(=O)N3CCN(S(=O)(=O)c4ccccc4)CC3)[nH]n2)cc1	none
CCN(CCO)c1nc(SC)nc2c1sc1nc(-c3ccco3)c3c(c12)CCC3	PP1 counter 19 | PP1 inh confirm 28 | PP5 counter inactive
Cc1ccc(NC(=O)/C(=C\c2cccc([N+](=O)[O-])c2)NC(=O)c2cccs2)cc1	PP1 counter 24 | PP1 inh confirm 18 | PP5 counter inactive
O=C(O)C1C2CCC(O2)C1C(=O)Nc1ccc(O)cc1 (stereo unspecified)	PP1 counter 27, PP5 inh 43 | PP1 inh confirm inactive | PP5 counter 18
CCCCCCCCCCCC1=C(O)C(=O)C=C(O)C1=O	PP1 counter 46 | PP1 inh confirm 35 | PP5 counter inactive
O=C(O)c1cc(-c2ccccc2)n(-c2ccc(Cl)cc2)n1	PP1 counter 24 | PP1 inh confirm 31 | PP5 counter inactive
CC(=O)c1ccc(OCCCC(=O)Nc2cccc(S(=O)(=O)N3CCCCC3)c2)cc1	none (no result: Fam108B counter)
Cc1ccc(/C=N/N2CCN(Cc3ccc(C)cc3)CC2)cc1	none
N#Cc1ccc(C(=O)Nc2nnc(-c3ccccn3)o2)cc1	none
O=C(Nc1nnc(-c2ccc(F)cc2)o1)c1cccc([N+](=O)[O-])c1	PP1 counter 19 | PP1 inh confirm 16 | PP5 counter inactive
CCc1ccc(-n2ccc(=O)c(C(=O)O)n2)cc1	none
CCN(c1ccccc1)S(=O)(=O)c1ccc(C(=O)N(CCN(C)C)c2nc3c(F)cc(F)cc3s2)cc1	none
O=C(CN1C(=O)NC2(CCCC2)C1=O)NNC(=O)c1ccc(Br)cc1	none
COc1ccccc1NC(=O)c1c(Nc2ccccc2F)sc(C(=O)Nc2cccc(Cl)c2)c1N	PP1 counter 22 | PP1 inh confirm inactive | PP5 counter inactive
CCn1c(SCC(=O)c2ccc3c(c2)Cc2ccccc2-3)nnc1-c1ccc(N)cc1	PP1 counter 21 | PP1 inh confirm 20 | PP5 counter inactive
CC(C)=NNC(=O)c1c(O)c2ccccc2[nH]c1=O	PP1 counter 20.6 | PP1 inh confirm inactive | PP5 counter inactive
O=C(CN1CCN(c2ccc(Cl)cc2)CC1)NCc1ccccc1	none
CC(C)C(=O)NC(c1ccccc1Cl)c1c(O)ccc2ccccc12 (stereo unspecified)	none
Cc1oc(-c2ccc(Cl)cc2)cc1-c1nn2c(-c3ccoc3C)nnc2s1	PP1 counter 24 | PP1 inh confirm 19 | PP5 counter inactive
CSc1ccc(S(=O)(=O)NCC(=O)OCC(=O)N2CCCC2=O)cc1[N+](=O)[O-]	none
CCOC(=O)C1=C(CSc2nc3ccccc3s2)NC(=O)NC1c1cc(C)ccc1C (stereo unspecified)	PP1 counter 23 | PP1 inh confirm inactive | PP5 counter inactive
O=C1C(=O)N(Cc2ccco2)C(c2cccc(Cl)c2)/C1=C(\O)c1ccc2c(c1)OCCO2 (stereo unspecified)	PP1 counter 19 | PP1 inh confirm inactive | PP5 counter inactive
O=C(c1ccc(-c2ccc([N+](=O)[O-])cc2)o1)N1CCCCC1	none
O=C(NN1CCOCC1)c1ccc(F)cc1	PP1 counter 20 | PP1 inh confirm inactive | PP5 counter inactive
CCc1ccc(C(=O)COC(=O)c2cc([N+](=O)[O-])ccc2N2CCOCC2)cc1	none
CNC(=O)c1[nH]cnc1C(=O)NCC(=O)OCc1ccccc1	none
COc1cc2c(cc1OC)CN(CC(=O)Nc1ccc(S(=O)(=O)N(C)C)cc1)CC2	none
COc1ccccc1NC(=O)Cc1nnc(SCC(=O)NC2CCCC2)n1C	none
